Laboratory results: PubChem BioAssay (NCATS)
Inconclusive results are not listed. Where a call stands in place of a potency, no number is given. Active and inactive are the calls of the source. Calls follow the shape of the dose curve; as a rule, active = well fitted curve in the direction sought with a large enough effect; inconclusive = small, poorly fitted or top-dose-only effect, or another doubt; inactive = no such curve, though single readings can be large; an effect the other way counts as inactive or inconclusive.

Tests used:
[1] = target: Aldehyde dehydrogenase, mitochondrial (Homo sapiens) (UniProt P05091); assay: qHTS for Inhibitors of the Aldehyde Dehydrogenase Family (ALDH2) Primary screen (AID 2061308); also: nearly all actives have a fitted effect of over 55% in size
[2] = target: Retinaldehyde dehydrogenase 3 (Homo sapiens) (UniProt P47895); assay: qHTS for Inhibitors of the Aldehyde Dehydrogenase Family (ALDH1A3) Primary screen (AID 2061315)

Structure (SMILES)	Potency [1]	Potency [2]
Cc1ccc(Nc2nc(-c3ccncc3)nc3ccccc23)cc1F	inactive	inactive
CCC1CCC(C(=O)Nc2ccc(S(=O)(=O)Nc3nccs3)cc2)CC1 (stereo not drawn)	inactive	inactive
COc1c2cc(c(O)c1OC)CCCCC(O)CCc1ccc(O)c-2c1 (stereo not drawn)	inactive	inactive
O=S(=O)(c1ccc(C(F)(F)F)cc1)N1CCN(S(=O)(=O)c2ccc3c(c2)OCCO3)CC1	inactive	inactive
Cc1cc(C)n2ncc(C(=O)Nc3ccc4c(c3)CCC4)c2n1	inactive	inactive
O=C([C@H](Cc1ccc(O[S+](=O)([O-])c2cccc3cccnc23)cc1)N[S+](=O)([O-])c1cccnc1)N1CCN(c2ccccc2)CC1	inactive	inactive
CC(=O)N1CCN(S(=O)(=O)c2ccc3c(c2)CC(=O)N3)CC1	inactive	inactive
CN(C)[S+](=O)([O-])c1ccc(-c2ccc(=O)n(CC(=O)NCCc3ccccc3)n2)cc1	inactive	inactive
Nc1cc(NC(=O)Nc2nnc(-c3ccncc3)s2)ccc1Cl	inactive	inactive
Cc1cc(C)nc(NC(=S)N2CCN(c3cc(Br)cc(C(F)(F)F)c3)CC2)c1	inactive	inactive
Cc1cc(N[S+](=O)([O-])c2ccc(NC(=O)Cc3ccc(F)c(F)c3)cc2)no1	inactive	inactive
COc1cc(O)c(C(CC(=O)N2CCC(C)CC2)c2ccc(C)cc2)c(OC)c1 (stereo not drawn)	inactive	inactive
COc1ccc(OC)c(C2=Nn3c(nnc3-c3ccccc3O)SC2)c1	inactive	inactive
O=S(=O)(c1ccc2c(c1)OCCO2)N1CCN(S(=O)(=O)c2c(Cl)cc(C(F)(F)F)cc2Cl)CC1	inactive	inactive
